Hit rate of the full screen: of about 5,500 compounds, about 2,000 (36%) were called active. About 18% were inconclusive and are not listed. Cut-off read from the data, not from the text of the source: active = normalized growth mostly below about 0.91 (no sharp cut-off); inconclusive = no clear call, values can overlap the other calls; inactive = mostly above about 0.92. The list shows a part of the results.
Experiment: chemical genetic growth profiling, strain panel (AID 1159580);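 note: tested at 20 µM; growth read once vehicle control cultures reached saturation at 30 °C; 1 = growth at the plate median or of vehicle wells; lower values mean less growth of the strain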
Conditions: S. cerevisiae deletion strains, growth OD
[1] = locus YAR019C, strain CDC15, hits give low values
[2] = locus YBL105C, strain PKC1, hits give low values
[3] = locus YBR135W, strain CKS1, hits give low values
[4] = locus YBR136W, strain MEC1, hits give low values
[5] = locus YBR160W, strain CDC28, hits give low values
[6] = locus YDL017W, strain CDC7, hits give low values
[7] = locus YDL028C, strain MPS1, hits give low values
[8] = locus YDL101C, strain DUN1, hits give low values
[9] = locus YDL108W, strain KIN28, hits give low values
[10] = locus YDL132W, strain cdc53, hits give low values
[11] = locus YDL214C, strain PRR2, hits give low values
[12] = locus YDR052C, strain DBF4, hits give low values
[13] = locus YDR054C, strain cdc34, hits give low values
[14] = locus YDR226W, strain ADK1, hits give low values
[15] = locus YDR477W, strain SNF1, hits give low values
[16] = locus YER123W, strain YCK3, hits give low values
[17] = locus YER133W, strain GLC7, hits give low values
[18] = locus YFL009W, strain cdc4, hits give low values
[19] = locus YFL029C, strain CAK1, hits give low values
[20] = locus YFR003C, strain YPI1, hits give low values
[21] = locus YFR019W, strain FAB1, hits give low values
[22] = locus YFR028C, strain CDC14, hits give low values
[23] = locus YGR040W, strain KSS1, hits give low values
[24] = locus YGR052W, strain FMP48, hits give low values
[25] = locus YGR092W, strain DBF2, hits give low values
[26] = locus YHR030C, strain SLT2, hits give low values
[27] = locus YHR079C, strain IRE1, hits give low values
[28] = locus YHR082C, strain KSP1, hits give low values
[29] = locus YHR205W, strain SCH9, hits give low values
[30] = locus YIL147C, strain SLN1, hits give low values
[31] = locus YJL095W, strain BCK1, hits give low values
[32] = locus YJL128C, strain PBS2, hits give low values
[33] = locus YJL157C, strain FAR1, hits give low values
[34] = locus YJR016C, strain ILV3, hits give low values
[35] = locus YJR066W, strain TOR1 (second series), hits give low values
[36] = locus YJR066W, strain TOR1, hits give low values
[37] = locus YKL048C, strain ELM1, hits give low values
[38] = locus YKL067W, strain YNK1, hits give low values
[39] = locus YKL101W, strain HSL1, hits give low values
[40] = locus YKL193C, strain SDS22, hits give low values
[41] = locus YKL203C, strain TOR2, hits give low values
[42] = locus YLR113W, strain HOG1, hits give low values
[43] = locus YLR133W, strain CKI1, hits give low values
[44] = locus YLR403W, strain SFP1, hits give low values
[45] = locus YML070W, strain DAK1, hits give low values
[46] = locus YMR001C, strain CDC5, hits give low values
[47] = locus YMR205C, strain PFK2 (second series), hits give low values
[48] = locus YMR277W, strain FCP1, hits give low values
[49] = locus YNL006W, strain LST8, hits give low values
[50] = locus YNL020C, strain ARK1, hits give low values
[51] = locus YNL161W, strain CBK1, hits give low values
[52] = locus YNL183C, strain NPR1, hits give low values
[53] = locus YNL207W, strain RIO2, hits give low values
[54] = locus YNL222W, strain SSU72, hits give low values
[55] = locus YNL307C, strain MCK1 (second series), hits give low values
[56] = locus YOL078W, strain AVO1, hits give low values
[57] = locus YOL136C, strain PFK27, hits give low values
[58] = locus YOR061W, strain CKA2, hits give low values
[59] = locus YOR119C, strain RIO1, hits give low values
[60] = locus YOR231W, strain MKK1, hits give low values
[61] = locus YOR329C, strain SCD5, hits give low values
[62] = locus YPL031C, strain PHO85, hits give low values
[63] = locus YPL153C, strain RAD53, hits give low values
[64] = locus YPL204W, strain HRR25, hits give low values
[65] = locus YPL209C, strain IPL1, hits give low values
[66] = locus YPL256C, strain CLN2, hits give low values
[67] = locus YPR025C, strain CCL1, hits give low values
[68] = locus YPR106W, strain ISR1, hits give low values
[69] = locus YPR111W, strain DBF20, hits give low values
[70] = strain NNK1, hits give low values
[71] = strain TSCII, hits give low values

Measured: normalized growth

Cc1ccc2nc(-c3ccc(Cl)cc3)cn2c1
inactive: [1] 0.961 | [2] 0.97 | [3] 0.968 | [4] 0.968 | [5] 0.954 | [6] 0.964 | [7] 0.974 | [8] 0.969 | [9] 0.971 | [10] 0.962 | [11] 0.95 | [12] 0.972 | [13] 0.949 | [14] 0.959 | [15] 0.933 | [16] 0.89 | [17] 0.923 | [18] 0.967 | [19] 0.956 | [20] 0.97 | [21] 0.944 | [22] 0.958 | [23] 0.911 | [24] 0.974 | [25] 0.903 | [26] 0.889 | [27] 0.936 | [28] 1 | [29] 0.966 | [30] 0.975 | [31] 0.948 | [32] 0.966 | [33] 0.92 | [34] 0.97 | [35] 0.937 | [36] 0.953 | [37] 0.956 | [38] 0.936 | [39] 0.953 | [40] 0.961 | [41] 0.97 | [42] 0.906 | [43] 0.953 | [44] 0.93 | [45] 0.91 | [46] 0.965 | [47] 0.952 | [48] 0.961 | [49] 0.962 | [50] 0.946 | [51] 0.961 | [52] 0.928 | [53] 0.97 | [54] 0.958 | [55] 0.907 | [56] 0.97 | [57] 0.921 | [58] 0.948 | [59] 0.982 | [60] 0.884 | [61] 0.969 | [62] 0.949 | [63] 0.899 | [64] 0.9 | [65] 0.959 | [66] 0.909 | [67] 0.969 | [68] 0.964 | [69] 0.96 | [70] 0.986 | [71] 0.959

Cc1ccc(-c2csc(-c3cccnc3)n2)c(C)c1
inactive: [1] 0.948 | [2] 0.967 | [3] 0.954 | [4] 0.958 | [5] 0.963 | [6] 0.967 | [7] 0.964 | [8] 0.938 | [9] 0.964 | [10] 0.946 | [11] 0.88 | [12] 0.96 | [13] 0.943 | [14] 0.964 | [15] 0.87 | [16] 0.769 | [17] 0.85 | [18] 0.954 | [19] 0.943 | [20] 0.959 | [21] 0.821 | [22] 0.947 | [23] 0.832 | [24] 0.933 | [25] 0.737 | [27] 0.839 | [28] 0.901 | [29] 0.886 | [30] 0.957 | [31] 0.772 | [32] 0.946 | [33] 0.898 | [34] 0.956 | [35] 0.796 | [36] 0.833 | [37] 0.939 | [38] 0.897 | [39] 0.914 | [40] 0.945 | [41] 0.847 | [43] 0.905 | [44] 0.809 | [45] 0.891 | [46] 0.957 | [47] 0.879 | [48] 0.951 | [49] 0.96 | [50] 0.898 | [51] 0.96 | [52] 0.826 | [53] 0.935 | [54] 0.955 | [55] 0.862 | [56] 0.953 | [57] 0.894 | [58] 0.912 | [59] 0.881 | [60] 0.841 | [61] 0.951 | [62] 0.832 | [63] 0.838 | [64] 0.796 | [65] 0.955 | [67] 0.959 | [68] 0.957 | [69] 0.966 | [70] 0.947 | [71] 0.948
active: [26] 0.763 | [42] 0.854 | [66] 0.849

From PubChem BioAssay AID1159580 (chemical genetic matrix, 2015)
